Test [1] can be described thus: NCI Yeast Anticancer Drug Screen. Data for the rad50 strain (AID 155).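 Note: 0% = growth of vehicle-only cultures of the same strain.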 The settings on record: S. cerevisiae rad50 strain growth inhibition, hits give high values. In short, it runs like this: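 Vehicle-treated cultures provide the reference for the growth inhibition reported for compound-exposed, repair-deficient yeast.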
Test [2] can be described thus: NCI Yeast Anticancer Drug Screen. Data for the mec2-1 strain (AID 157). The settings on record: S. cerevisiae mec2-1 strain, hits give high values. In short, it runs like this: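 Yeast mec2-1 mutant treated with compound. Readout: growth inhibition vs vehicle controls.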
Test [3] in a line: NCI Yeast Anticancer Drug Screen. Data for the sgs1 mgt1 strain (AID 161).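 Note: 0% = growth of cultures given vehicle only.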 The settings on record: S. cerevisiae sgs1 mgt1 strain, hits give high values. In short, it runs like this:
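Inhibition of yeast growth, normalised to vehicle-treated controls, is reported for a strain bearing genetic alterations in DNA damage repair.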

Test [4] in a line: NCI Yeast Anticancer Drug Screen. Data for the cln2 rad14 strain (AID 165).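 Note: 0% = growth equal to vehicle treated cultures.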 To be noted: S. cerevisiae cln2 rad14 strain, hits give high values. In short, it runs like this:
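cln2 rad14 yeast strain; compound exposure; growth inhibition read vs vehicle controls.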

A short description of test [5]: NCI Yeast Anticancer Drug Screen. Data for the bub3 strain (AID 167). The settings on record: S. cerevisiae bub3 mutant strain, hits give high values. In short, it runs like this: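 Mutant yeast screening strain plus compound; vehicle-treated cultures serve as the 0% inhibition reference.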
Test [6] is described as follows: NCI Yeast Anticancer Drug Screen. Data for the mlh1 rad18 strain (AID 175). The settings on record: S. cerevisiae mlh1 rad18 strain growth inhibition, hits give high values. In short, it runs like this:
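Yeast w/ defined DNA-repair lesions; compound exposure; growth vs vehicle controls → % inhibition.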

The mark [7] stands for this setting: at 5.0 µM (retest, dose inferred, filed as 0.5).
Setting [8] is: at 50.0 µM (retest, dose inferred, filed as 5.0).

Each structure is given as a SMILES string. This is part of a sample that, as a whole, favours compounds with a hit. Of some 79,000 tested, about 15% had one in any assay. Unmarked numbers belong to inactive results. Active and inactive are the calls of the source. Cut-off read from the data, not from the text of the source: active = growth inhibition above about 70%; inactive = the rest.

As to `O=P(C(=S)Nc1ccccc1Cl)(c1ccccc1)c1ccccc1`, the growth inhibition in test [1] (setting [7]) was 15%; in test [1] (setting [8]), 96% (active); in test [1] (at 50.0 µM), 88.5% (active); in test [2] (setting [7]), 16%; in test [2] (setting [8]), 98% (active); in test [2] (at 50.0 µM), 90.5% (active). For the same compound, the growth inhibition in test [3] (setting [7]) is -1%; in test [3] (setting [8]), 96% (active); in test [3] (at 50.0 µM), 92.8% (active); in test [4] (setting [7]) it was -6%; in test [4] (setting [8]), 97% (active); in test [4] (at 50.0 µM) it was 87.5% (active). Moreover, the growth inhibition in test [5] (setting [7]) was -26%; in test [5] (setting [8]), 97% (active); in test [5] (at 50.0 µM), 89.2% (active); in test [6] (setting [7]), -26%; in test [6] (setting [8]) it was 96% (active); in test [6] (at 50.0 µM) it was 89.2% (active).

As to `CCOC(=O)NN(C(=O)OCC)c1ccc(N=Nc2ccc(OC)cc2)n1C`, the growth inhibition in test [1] (setting [7]) is 1%; in test [1] (setting [8]) it was 84% (active); in test [1] (at 50.0 µM), 46%; in test [2] (setting [7]), -25%; in test [2] (setting [8]), 85% (active); in test [2] (at 50.0 µM) it was 60.8%. For the same compound, the growth inhibition in test [3] (setting [7]) was -22%; in test [3] (setting [8]) it was 87% (active); in test [3] (at 50.0 µM) it was 70.3% (active); in test [4] (setting [7]) it was 29%; in test [4] (setting [8]) it was 70% (active); in test [4] (at 50.0 µM), 71.5% (active). In addition, the growth inhibition in test [5] (setting [7]) is -40%; in test [5] (setting [8]), 78% (active); in test [5] (at 50.0 µM) it was 74% (active); in test [6] (setting [7]), -32%; in test [6] (setting [8]), 77% (active); in test [6] (at 50.0 µM), 69.9%.

For the compound `CCOC(=O)c1ccc2c(c1)Cc1cc([N+](=O)[O-])ccc1-2`, the growth inhibition in test [1] (setting [7]) was 1%; in test [1] (setting [8]) it was 65%; in test [1] (at 50.0 µM), 43.6%; in test [2] (setting [7]) it was -2%; in test [2] (setting [8]), 37%; in test [2] (at 50.0 µM), 15.8%. In addition, the growth inhibition is 7% in test [3] (setting [7]); 72% (active) in test [3] (setting [8]); 51% in test [3] (at 50.0 µM); -97% in test [4] (setting [7]); 12% in test [4] (setting [8]); 4.15% in test [4] (at 50.0 µM). For the same compound, the growth inhibition in test [5] (setting [7]) is 43%; in test [5] (setting [8]), 89% (active); in test [5] (at 50.0 µM), 80.8% (active); in test [6] (setting [7]), 7%; in test [6] (setting [8]), 57%; in test [6] (at 50.0 µM), 58.1%.

Turning to `CCCC(C)NCCCCCNc1cc(OC)cc2cccnc12` (stereo not given), the growth inhibition in test [1] (setting [7]) is 3%; in test [1] (setting [8]), 60%; in test [1] (at 50.0 µM) it was 78.8% (active); in test [2] (setting [7]), 2%; in test [2] (setting [8]), 22%; in test [2] (at 50.0 µM) it was 48.5%. Moreover, the growth inhibition in test [3] (setting [7]) was 25%; in test [3] (setting [8]) it was 62%; in test [3] (at 50.0 µM), 71.6% (active); in test [4] (setting [7]), 14%; in test [4] (setting [8]), 40%; in test [4] (at 50.0 µM), 42%. Moreover, the growth inhibition in test [5] (setting [7]) was 19%; in test [5] (setting [8]), 61%; in test [5] (at 50.0 µM) it was 82.2% (active); in test [6] (setting [7]) it was -19%; in test [6] (setting [8]) it was 11%; in test [6] (at 50.0 µM), 76.5% (active).

On to `CCOC(=O)C(C(=O)O)(C(c1ccccc1)c1ccccc1)C(c1ccccc1)c1ccccc1`, for which the growth inhibition in test [1] (setting [7]) is 97% (active); in test [1] (setting [8]) it was 98% (active); in test [1] (at 50.0 µM), 98.5% (active); in test [2] (setting [7]), 100% (active); in test [2] (setting [8]) it was 100% (active); in test [2] (at 50.0 µM), 99.5% (active). The growth inhibition in test [3] (setting [7]) is 98% (active); in test [3] (setting [8]) it was 99% (active); in test [3] (at 50.0 µM), 98.4% (active); in test [4] (setting [7]), 98% (active); in test [4] (setting [8]), 99% (active); in test [4] (at 50.0 µM) it was 98.9% (active). Moreover, the growth inhibition was 98% (active) in test [5] (setting [7]); 98% (active) in test [5] (setting [8]); 98.3% (active) in test [5] (at 50.0 µM); 99% (active) in test [6] (setting [7]); 99% (active) in test [6] (setting [8]); 99% (active) in test [6] (at 50.0 µM).

On to `CCOC(=O)c1ccc(NC(=O)O/N=C(/Cl)CCl)cc1`, for which the growth inhibition in test [1] (setting [7]) was -14%; in test [1] (setting [8]), 99% (active); in test [1] (at 50.0 µM), 41.2%; in test [2] (setting [7]) it was -5%; in test [2] (setting [8]), 95% (active); in test [2] (at 50.0 µM) it was 83.8% (active). The growth inhibition in test [3] (setting [7]) was -22%; in test [3] (setting [8]) it was 50%; in test [3] (at 50.0 µM) it was 55.3%; in test [4] (setting [7]), -10%; in test [4] (setting [8]), 78% (active); in test [4] (at 50.0 µM), 57.2%. The growth inhibition in test [5] (setting [7]) is -16%; in test [5] (setting [8]) it was 43%; in test [5] (at 50.0 µM), 73.5% (active); in test [6] (setting [7]), -5%; in test [6] (setting [8]), 79% (active); in test [6] (at 50.0 µM), 69%.

In the case of `O=C(NNc1ccccc1)C(O)C(O)C(O)C(O)C(O)C(O)C(O)CO` (stereo not given), the growth inhibition in test [1] (setting [7]) is 17%; in test [1] (setting [8]) it was 87% (active); in test [1] (at 50.0 µM), 69.1%; in test [2] (setting [7]) it was 10%; in test [2] (setting [8]) it was 78% (active); in test [2] (at 50.0 µM), 39.4%. The growth inhibition in test [3] (setting [7]) is 10%; in test [3] (setting [8]), 82% (active); in test [3] (at 50.0 µM), 88.1% (active); in test [4] (setting [7]), 3%; in test [4] (setting [8]), 82% (active); in test [4] (at 50.0 µM), 95.9% (active). In addition, the growth inhibition is 1% in test [5] (setting [7]); 94% (active) in test [5] (setting [8]); 88.3% (active) in test [5] (at 50.0 µM); 45% in test [6] (setting [7]); 96% (active) in test [6] (setting [8]); 92.8% (active) in test [6] (at 50.0 µM).

For the compound `Cc1cc(Cl)ccc1NC(=O)CC1SC(=NC(=O)c2ccccc2Cl)NC1=O` (stereo not given), the growth inhibition in test [1] (setting [7]) is 98% (active); in test [1] (setting [8]), 99% (active); in test [1] (at 50.0 µM), 91% (active); in test [2] (setting [7]) it was 99% (active); in test [2] (setting [8]) it was 100% (active); in test [2] (at 50.0 µM), 94.2% (active). Further, the growth inhibition in test [3] (setting [7]) was 96% (active); in test [3] (setting [8]) it was 99% (active); in test [3] (at 50.0 µM), 90.7% (active); in test [4] (setting [7]) it was 48%; in test [4] (setting [8]) it was 99% (active); in test [4] (at 50.0 µM) it was 92.4% (active). The growth inhibition in test [5] (setting [7]) was 98% (active); in test [5] (setting [8]) it was 99% (active); in test [5] (at 50.0 µM), 91.5% (active); in test [6] (setting [7]), 98% (active); in test [6] (setting [8]), 99% (active); in test [6] (at 50.0 µM), 92.2% (active).

As to `Cc1ccc(-c2c(C#N)c(S)n(NS(=O)(=O)c3ccccc3)c(=O)c2C#N)cc1`, the growth inhibition in test [1] (setting [7]) was 28%; in test [1] (setting [8]), 89% (active); in test [1] (at 50.0 µM), 60.1%; in test [2] (setting [7]), 12%; in test [2] (setting [8]), 91% (active); in test [2] (at 50.0 µM) it was 80% (active). Further, the growth inhibition in test [3] (setting [7]) was 32%; in test [3] (setting [8]) it was 94% (active); in test [3] (at 50.0 µM), 83.8% (active); in test [4] (setting [7]) it was 47%; in test [4] (setting [8]), 64%; in test [4] (at 50.0 µM), 29.4%. Also, the growth inhibition in test [5] (setting [7]) is 53%; in test [5] (setting [8]), 94% (active); in test [5] (at 50.0 µM) it was 71.2% (active); in test [6] (setting [7]) it was 16%; in test [6] (setting [8]), 66%; in test [6] (at 50.0 µM), 75.6% (active).

As for `O=S(=O)(ON=C1C=CC(=NOS(=O)(=O)c2ccccc2)C=C1)c1ccccc1`, the growth inhibition was 27% in test [1] (setting [7]); 44% in test [1] (setting [8]); 95.2% (active) in test [1] (at 50.0 µM); 6% in test [2] (setting [7]); 55% in test [2] (setting [8]); 94% (active) in test [2] (at 50.0 µM). Also, the growth inhibition in test [3] (setting [7]) was 21%; in test [3] (setting [8]), 48%; in test [3] (at 50.0 µM) it was 95% (active); in test [4] (setting [7]), 16%; in test [4] (setting [8]) it was 54%; in test [4] (at 50.0 µM) it was 94.1% (active). The growth inhibition in test [5] (setting [7]) was 14%; in test [5] (setting [8]), 54%; in test [5] (at 50.0 µM), 96.7% (active); in test [6] (setting [7]) it was 48%; in test [6] (setting [8]), 76% (active); in test [6] (at 50.0 µM), 96% (active).

The record behind these values is PubChem BioAssay (NCI).
